The text below walks through data of PubChem BioAssay (NCI).

Among the test systems are NCI-H23 lung; NCI-H226 lung; NCI-H322M lung; HOP-62 NSCLC; NCI-H460 lung; HOP-92 NSCLC; NCI-H522 lung; A549/ATCC NSCLC; 786-0 renal; COLO 205 colon; DU-145 prostate; K-562 leukemia; MALME-3M melanoma; MDA-MB-231 breast; RXF 393 renal; SF-268 CNS; SF-539 CNS; UACC-257 melanoma; M14 melanoma.
Common to all, as to experiment: NCI-60 one-dose screen, 48 h (100 = growth as untreated, 0 = no growth, -100 = all killed)
Conditions in all cases: 10 µM unless noted

About 83,000 compounds went through this panel and 20% of them were active in at least one assay; those are over-represented in the sample as a whole.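 Negative percent growth values reflect cell death: -40 means 40% of the cells present at the start died, and -100 means all died.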 Values without a mark were called inactive. The source made the active and inactive calls. The calls were made as follows: active = growth percent below 10; inactive = the rest.

Consider `CC1=C(C(=O)Nc2ccc(F)cc2)C(c2ccc(C)cc2)C2=C(CC(C)(C)CC2=O)N1` (configuration not stated), for which the growth is 93.4% in the test with NCI-H23 lung; 89.8% in the test with NCI-H226 lung; 103% in the test with NCI-H322M lung; 91.5% with HOP-62 NSCLC; 90.8% in the test with NCI-H460 lung; 68.4% with HOP-92 NSCLC. Moreover, the growth was 91.2% with NCI-H522 lung; 92.4% in the test on A549/ATCC NSCLC; 97.2% in the test on 786-0 renal; 105% in the test with COLO 205 colon; 106% with DU-145 prostate; 93.3% with K-562 leukemia. Further, the growth in the test on MALME-3M melanoma is 102%; in the test with MDA-MB-231 breast, 86.6%; in the test with RXF 393 renal, 92.1%; in the test on SF-268 CNS, 88%; with SF-539 CNS it was 93.3%; with UACC-257 melanoma, 98.5%. Besides, the growth with M14 melanoma was 101%.
As to `CCCc1cc2c(cc1CN(Cc1cc3c(cc1CCC)OCO3)C(=N)OCC)OCO2`, the growth with NCI-H23 lung was 79.8%; with NCI-H226 lung, 86.4%; in the test with NCI-H322M lung, 91.9%; in the test on HOP-62 NSCLC, 83.7%; in the test on NCI-H460 lung it was 75.5%; in the test on HOP-92 NSCLC it was 55%. The growth in the test on NCI-H522 lung was 54.2%; in the test with A549/ATCC NSCLC, 71.8%; in the test on 786-0 renal, 89.7%; in the test on COLO 205 colon it was 93.6%; in the test on DU-145 prostate, 97.6%; in the test on K-562 leukemia, 63.4%. The growth in the test on MALME-3M melanoma was 82.8%; with MDA-MB-231 breast, 77.8%; in the test on RXF 393 renal, 106%; with SF-268 CNS it was 79.2%; with SF-539 CNS, 112%; in the test with UACC-257 melanoma, 83.9%. Further, in the test on M14 melanoma, the growth was 85.9%.
`COc1ccc2nc(C)cc(Nc3ccccc3O)c2c1`: the growth with NCI-H23 lung is 100%; in the test with NCI-H226 lung, 0.475% (active); in the test with NCI-H322M lung, 59.9%; with HOP-62 NSCLC, -61.9% (active); in the test with NCI-H460 lung it was 20.6%; with HOP-92 NSCLC, -23.7% (active). Further, the growth in the test on NCI-H522 lung is 47.3%; in the test with A549/ATCC NSCLC, 3.25% (active); with 786-0 renal, -67% (active); in the test with COLO 205 colon, 89.9%; with DU-145 prostate, 63.9%; in the test with K-562 leukemia, 6.3% (active). Further, the growth with MALME-3M melanoma was -12.4% (active); in the test on MDA-MB-231 breast, 9.5% (active); in the test on RXF 393 renal, -41.7% (active); with SF-268 CNS it was 64.8%; in the test with SF-539 CNS, -72.7% (active); in the test on UACC-257 melanoma it was 75.1%. Moreover, the growth in the test on M14 melanoma is 81.8%.
Take `COc1cc(C)cc2oc3oc(=O)c(-c4csc(-c5cc6ccccc6oc5=O)n4)cc3c(=O)c12`: the growth in the test on NCI-H23 lung is 101%; in the test with NCI-H226 lung, 102%; in the test on NCI-H322M lung, 105%; with HOP-62 NSCLC, 103%; in the test on NCI-H460 lung it was 106%; in the test with HOP-92 NSCLC, 105%. For the same compound, the growth is 103% in the test with NCI-H522 lung; 114% in the test with A549/ATCC NSCLC; 106% in the test with 786-0 renal; 119% with COLO 205 colon; 113% in the test with DU-145 prostate; 112% in the test with K-562 leukemia. Also, the growth with MALME-3M melanoma was 105%; in the test on MDA-MB-231 breast it was 99.5%; in the test with RXF 393 renal, 102%; with SF-268 CNS, 105%; in the test on SF-539 CNS it was 99.3%; in the test with UACC-257 melanoma, 115%. The growth in the test on M14 melanoma is 104%.
As to `COc1ccccc1/C=N\NC(=S)Nc1ccc(F)cc1`, the growth is 72.5% in the test on NCI-H23 lung; 90.9% in the test with NCI-H226 lung; 96% with NCI-H322M lung; 79.8% in the test on HOP-62 NSCLC; 80.5% with NCI-H460 lung; 71% in the test on HOP-92 NSCLC. Also, the growth in the test with NCI-H522 lung is 38.1%; with A549/ATCC NSCLC, 68%; in the test on 786-0 renal, 93.6%; in the test on COLO 205 colon, 91.9%; in the test on DU-145 prostate, 98.6%; with K-562 leukemia, 32.3%. Also, the growth is 65% in the test on MALME-3M melanoma; 59.8% in the test on MDA-MB-231 breast; 88.2% in the test on RXF 393 renal; 91.6% in the test with SF-268 CNS; 73.3% with SF-539 CNS; 77.2% in the test with UACC-257 melanoma. The growth with M14 melanoma is 48.4%.
Regarding `CCc1oc2ccccc2c1C(=O)c1cc(I)c(O)c(I)c1`, the growth in the test with NCI-H23 lung was 58.5%; in the test with NCI-H226 lung it was 74.8%; with NCI-H322M lung it was 98.3%; in the test on HOP-62 NSCLC it was 108%; with NCI-H460 lung, 21.6%; with HOP-92 NSCLC it was 53.2%. Further, the growth in the test with NCI-H522 lung is 30%; with A549/ATCC NSCLC it was 40.3%; in the test on 786-0 renal, 62%; in the test on COLO 205 colon it was 104%; in the test on DU-145 prostate, 77.8%; in the test with K-562 leukemia, 25%. Also, the growth with MALME-3M melanoma was 53%; with MDA-MB-231 breast it was 54.7%; in the test on RXF 393 renal, 45.3%; with SF-268 CNS, 53.1%; with SF-539 CNS, 44%; with UACC-257 melanoma it was 70.7%. For the same compound, the growth in the test with M14 melanoma is 16.2%.
Take `N#Cc1c(N)c(C(=O)c2ccc3c(c2)OCCO3)n2c1CCCC2`: the growth in the test on NCI-H23 lung is 42.7%; in the test with NCI-H226 lung, 81.7%; in the test with NCI-H322M lung, 25.3%; in the test with HOP-62 NSCLC it was 35.4%; in the test on NCI-H460 lung, 15.9%; in the test on HOP-92 NSCLC, 64.4%. Also, the growth in the test on NCI-H522 lung was -33.3% (active); with A549/ATCC NSCLC it was 34.5%; in the test with 786-0 renal it was 53%; with COLO 205 colon, 14.9%; in the test with DU-145 prostate, 45.2%; in the test with K-562 leukemia it was 0.198% (active). The growth was -8.49% (active) in the test on MALME-3M melanoma; 52.3% in the test on MDA-MB-231 breast; 31.4% in the test with RXF 393 renal; 36.9% in the test on SF-268 CNS; 24.2% in the test on SF-539 CNS; 45.9% in the test on UACC-257 melanoma. For the same compound, the growth in the test on M14 melanoma is 19.4%.
On to `COc1ccc(/C=c2\c(=O)n(-c3ccccc3)c3nn4c(=O)c(=O)[nH]nc4n23)cc1`, for which the growth is 99.9% in the test on NCI-H23 lung; 92.8% with NCI-H226 lung; 113% in the test on NCI-H322M lung; 102% in the test on HOP-62 NSCLC; 106% in the test with NCI-H460 lung; 100% with HOP-92 NSCLC. In addition, the growth in the test on NCI-H522 lung is 100%; in the test with A549/ATCC NSCLC it was 110%; in the test on 786-0 renal, 108%; in the test with COLO 205 colon it was 119%; with DU-145 prostate, 115%; in the test on K-562 leukemia it was 122%. Further, the growth was 104% with MALME-3M melanoma; 122% in the test on MDA-MB-231 breast; 123% in the test on RXF 393 renal; 104% with SF-268 CNS; 103% with SF-539 CNS; 110% in the test on UACC-257 melanoma. Also, the growth in the test with M14 melanoma is 99.5%.
